Several values for one entry are separate records, joined by “and”; a condition that tells them apart may be missing. Identical values can stand only once. In all, about 5,500 compounds went through this assay and about 2,000 (36%) were called active. Not shown: some 18% with an inconclusive outcome. Rule as the data show it: active = normalized growth mostly below about 0.91 (no sharp cut-off); inconclusive = no clear call, values can overlap the other calls; inactive = mostly above about 0.92. The list shows a part of the results.
Assay: chemical genetic growth profiling, strain panel (AID 1159580);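 also: tested at 20 µM; growth read once vehicle control cultures reached saturation at 30 °C; 1 = growth at the plate median or of vehicle wells; lower values mean less growth of the strain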
Details: S. cerevisiae deletion strains, growth OD
[1] = locus YJR075W, strain HOC1, stronger effect = lower value
[2] = locus YNL128W, strain TEP1, stronger effect = lower value
[3] = locus YNL322C, strain KRE1, stronger effect = lower value

Measured: normalized growth

COC(=O)/C=C/C(C)=C/C=C/C(C)=C/C=C/C=C(C)/C=C/C=C(C)/C=C/C(=O)O
inactive: locus YAL013W, strain DEP1, stronger effect = lower value 1 | locus YAL021C, strain ccr4, stronger effect = lower value 1.02 | locus YAL026C, strain drs2, stronger effect = lower value 1.02 | locus YAL030W, strain snc1, stronger effect = lower value 1.02 | locus YBL061C, strain skt5, stronger effect = lower value 1.04 | locus YBR009C, strain hhf1, stronger effect = lower value 1.02 | locus YBR021W, strain FUR4, stronger effect = lower value 1.03 | locus YBR023C, strain chs3, stronger effect = lower value 1.03 | locus YBR171W, strain sec66, stronger effect = lower value 1.03 | locus YBR229C, strain ROT2, stronger effect = lower value 1.02 | locus YBR231C, strain swc5, stronger effect = lower value 1.02 | locus YBR279W, strain paf1, stronger effect = lower value 0.988 | locus YCL011C, strain gbp2, stronger effect = lower value 1.02 | locus YCL016C, strain dcc1, stronger effect = lower value 1.02 | locus YCL029C, strain bik1, stronger effect = lower value 1.01 | locus YCL061C, strain MRC1, stronger effect = lower value 1.02 | locus YCL069W, strain vba3, stronger effect = lower value 1.02 | locus YCR088W, strain abp1, stronger effect = lower value 1.02 | locus YDL005C, strain med2, stronger effect = lower value 1.01 | locus YDL035C, strain GPR1, stronger effect = lower value 1.02 | locus YDL040C, strain nat1, stronger effect = lower value 1.01 | locus YDL074C, strain BRE1, stronger effect = lower value 1 | locus YDL101C, strain DUN1, stronger effect = lower value 1.02 | locus YDL134C, strain PPH21, stronger effect = lower value 1.04 | locus YDL185W, strain tfp1, stronger effect = lower value 1.02 | locus YDL192W, strain arf1, stronger effect = lower value 1.01 | locus YDR001C, strain nth1, stronger effect = lower value 1.03 | locus YDR069C, strain doa4, stronger effect = lower value 1.04 | locus YDR101C, strain arx1, stronger effect = lower value 0.997 | locus YDR137W, strain rgp1, stronger effect = lower value 1.05 | locus YDR150W, strain NUM1, stronger effect = lower value 1.02 | locus YDR159W, strain sac3, stronger effect = lower value 1.05 | locus YDR162C, strain NBP2, stronger effect = lower value 1.03 | locus YDR195W, strain ref2 0.993 | locus YDR297W, strain sur2, stronger effect = lower value 1.03 | locus YDR318W, strain mcm21, stronger effect = lower value 1 | locus YDR334W, strain swr1, stronger effect = lower value 1.02 | locus YDR335W, strain msn5, stronger effect = lower value 1.02 | locus YDR388W, stronger effect = lower value 0.998 | locus YDR392W, strain spt3, stronger effect = lower value 1.03 | locus YDR502C, strain sam2, stronger effect = lower value 1.01 | locus YEL003W, strain gim4, stronger effect = lower value 1.02 | locus YEL037C, strain rad23, stronger effect = lower value 1.02 | locus YEL061C, strain CIN8 (second series), stronger effect = lower value 1.01 | locus YEL061C, strain CIN8, stronger effect = lower value 1.01 | locus YER015W, strain faa2, stronger effect = lower value 1.02 | locus YER016W, strain bim1, stronger effect = lower value 1.01 | locus YER110C, stronger effect = lower value 0.989 | locus YER111C, strain swi4, stronger effect = lower value 1.02 | locus YER155C, strain BEM2 (second series), stronger effect = lower value 1.03 | locus YER155C, strain BEM2, stronger effect = lower value 0.994 | locus YER167W, strain BCK2, stronger effect = lower value 1.01 | locus YFR010W, strain ubp6, stronger effect = lower value 1.02 | locus YGL078C, strain dbp3, stronger effect = lower value 0.993 | locus YGL086W, strain mad1, stronger effect = lower value 0.986 | locus YGL167C, strain pmr1, stronger effect = lower value 1.03 | locus YGL173C, strain kem1, stronger effect = lower value 1.02 | locus YGL227W, strain vid30, stronger effect = lower value 1.03 | locus YGL240W, strain doc1, stronger effect = lower value 1.02 | locus YGL248W, strain PDE1, stronger effect = lower value 1.02 | locus YGL253W, strain hxk2, stronger effect = lower value 1.02 | locus YGR078C, strain PAC10, stronger effect = lower value 1.03 | locus YGR135W, strain pre9, stronger effect = lower value 1 | locus YGR252W, strain gcn5, stronger effect = lower value 0.983 | locus YHR013C, strain ard1, stronger effect = lower value 1.01 | locus YHR027C, strain rpn1, stronger effect = lower value 1.03 | locus YHR030C, strain SLT2, stronger effect = lower value 1.02 and 0.885 | locus YHR079C, strain IRE1 (second series), stronger effect = lower value 0.986 | locus YHR079C, strain IRE1, stronger effect = lower value 0.897 | locus YHR094C, strain hxt1, stronger effect = lower value 0.994 | locus YHR129C, strain ARP1, stronger effect = lower value 1.01 | locus YHR142W, strain chs7, stronger effect = lower value 1.03 | locus YHR200W, strain rpn10, stronger effect = lower value 1.01 | locus YIL066C, strain RNR3, stronger effect = lower value 1.03 | locus YIL073C, strain SPO22, stronger effect = lower value 1.01 | locus YIL125W, strain kgd1, stronger effect = lower value 0.997 | locus YIR030C, strain dcg1, stronger effect = lower value 0.995 | locus YJL092W, strain hpr5, stronger effect = lower value 1.03 | locus YJL095W, strain BCK1 (second series), stronger effect = lower value 1.02 | locus YJL095W, strain BCK1, stronger effect = lower value 1.04 and 0.924 | locus YJL115W, strain asf1, stronger effect = lower value 1.01 | locus YJL129C, strain trk1, stronger effect = lower value 1.02 | locus YJL134W, strain LCB3, stronger effect = lower value 1.01 | locus YJL154C, strain vps35, stronger effect = lower value 1.01 | locus YJL164C, strain tpk1, stronger effect = lower value 1.03 | locus YJL166W, strain qcr8, stronger effect = lower value 1.03 | locus YJL168C, strain set2, stronger effect = lower value 0.994 | locus YJL187C, strain SWE1 (second series), stronger effect = lower value 1.03 | locus YJL187C, strain SWE1, stronger effect = lower value 1.02 | locus YJR043C, strain POL32, stronger effect = lower value 1.03 | locus YJR066W, strain TOR1, stronger effect = lower value 0.898 | [1] 1.04 | locus YKL009W, strain mrt4, stronger effect = lower value 0.996 | locus YKL068W, stronger effect = lower value 1.01 | locus YKL085W, strain MDH1 (second series), stronger effect = lower value 0.989 | locus YKL085W, strain MDH1, stronger effect = lower value 0.989 | locus YKL160W, strain elf1, stronger effect = lower value 1.02 | locus YKL190W, strain CNB1, stronger effect = lower value 1.01 | locus YKR001C, strain vps1, stronger effect = lower value 1.01 | locus YKR026C, strain gcn3, stronger effect = lower value 1.02 | locus YKR091W, strain srl3, stronger effect = lower value 1.02 | locus YLL001W, strain dnm1, stronger effect = lower value 1.02 | locus YLL026W, stronger effect = lower value 1.02 | locus YLL041C, strain sdh2, stronger effect = lower value 1.02 | locus YLR027C, strain aat2, stronger effect = lower value 1.02 | locus YLR039C, strain RIC1, stronger effect = lower value 1.08 | locus YLR058C, strain SHM2, stronger effect = lower value 1.01 | locus YLR102C, strain apc9, stronger effect = lower value 0.988 | locus YLR221C, strain rsa3, stronger effect = lower value 1.02 | locus YLR258W, strain gsy2, stronger effect = lower value 1.02 | locus YLR262C, strain YPT6 (second series), stronger effect = lower value 1.06 | locus YLR262C, strain YPT6, stronger effect = lower value 1.04 | locus YLR268W, strain sec22, stronger effect = lower value 1.02 | locus YLR320W, strain mms22, stronger effect = lower value 1.04 | locus YLR330W, strain CHS5, stronger effect = lower value 1.02 | locus YLR342W, strain FKS1 (second series), stronger effect = lower value 1.01 | locus YLR342W, strain FKS1, stronger effect = lower value 1.03 | locus YLR357W, strain rsc2, stronger effect = lower value 1.02 | locus YLR370C, strain arc18, stronger effect = lower value 1.02 | locus YLR371W, strain rom2, stronger effect = lower value 0.988 | locus YLR384C, strain iki3, stronger effect = lower value 1.02 | locus YLR418C, strain cdc73, stronger effect = lower value 1.01 | locus YML016C, strain PPZ1, stronger effect = lower value 1.02 | locus YML032C, strain rad52, stronger effect = lower value 0.982 | locus YML120C, strain ndi1, stronger effect = lower value 1.02 | locus YML124C, strain tub3, stronger effect = lower value 0.996 | locus YMR058W, strain fet3, stronger effect = lower value 1.03 | locus YMR078C, strain ctf18, stronger effect = lower value 0.993 | locus YMR125W, strain sto1, stronger effect = lower value 1.01 | locus YMR129W, stronger effect = lower value 1.02 | locus YMR205C, strain PFK2, stronger effect = lower value 1.03 | locus YMR223W, strain ubp8, stronger effect = lower value 1.01 | locus YMR231W, strain pep5, stronger effect = lower value 1.01 | locus YMR263W, strain SAP30, stronger effect = lower value 1.02 | locus YMR307W, strain GAS1, stronger effect = lower value 1.04 | locus YNL067W, strain RPL9B, stronger effect = lower value 1.02 | locus YNL071W, strain lat1, stronger effect = lower value 1.02 | [2] 1.01 | locus YNL183C, strain NPR1, stronger effect = lower value 0.908 | locus YNL209W, strain ssb2, stronger effect = lower value 1.02 | locus YNL233W, strain BNI4, stronger effect = lower value 1.03 | locus YNL248C, strain rpa49, stronger effect = lower value 1.01 | locus YNL250W, strain rad50, stronger effect = lower value 0.986 | locus YNL271C, strain bni1, stronger effect = lower value 0.998 | locus YNL298W, strain CLA4, stronger effect = lower value 0.991 | locus YNL307C, strain MCK1, stronger effect = lower value 1 | locus YNL322C, strain KRE1 (second series), stronger effect = lower value 1.02 | [3] 1.01 | locus YNR049C, strain mso1, stronger effect = lower value 1.02 | locus YNR052C, strain pop2, stronger effect = lower value 0.998 | locus YOL006C, strain TOP1, stronger effect = lower value 1.11 | locus YOL012C, strain htz1 1.19 | locus YOL147C, strain pex11, stronger effect = lower value 0.996 | locus YOR001W, strain rrp6, stronger effect = lower value 1.02 | locus YOR061W, strain CKA2, stronger effect = lower value 1.02 | locus YOR069W, strain VPS5, stronger effect = lower value 1.01 | locus YOR070C, strain gyp1, stronger effect = lower value 1.02 | locus YOR080W, strain dia2, stronger effect = lower value 1.02 | locus YOR083W, strain WHI5, stronger effect = lower value 1.01 | locus YOR106W, strain vam3, stronger effect = lower value 1.02 | locus YOR136W, strain idh2, stronger effect = lower value 1 | locus YOR144C, strain elg1, stronger effect = lower value 1 | locus YOR184W, strain ser1, stronger effect = lower value 1.01 | locus YOR231W, strain MKK1, stronger effect = lower value 0.901 | locus YOR265W, strain rbl2, stronger effect = lower value 1.02 | locus YOR270C, strain vph1, stronger effect = lower value 0.954 | locus YOR290C, strain snf2, stronger effect = lower value 1.02 | locus YOR316C, strain cot1, stronger effect = lower value 0.989 | locus YPL051W, strain arl3, stronger effect = lower value 1.02 | locus YPL078C, strain atp4, stronger effect = lower value 1.02 | locus YPL106C, strain sse1, stronger effect = lower value 1.05 | locus YPL240C, strain hsp82, stronger effect = lower value 1.03 | locus YPL256C, strain CLN2, stronger effect = lower value 0.894 | locus YPR119W, strain clb2, stronger effect = lower value 1 | locus YPR141C, strain kar3, stronger effect = lower value 0.995 | locus YPR163C, strain tif3, stronger effect = lower value 1 | locus YPR167C, strain met16, stronger effect = lower value 0.996 | strain wtn01, stronger effect = lower value 1.01
active: locus YLR113W, strain HOG1, stronger effect = lower value 0.844

O=C(O)/C=C/C(=O)O
inactive: locus YAL040C, strain CLN3, stronger effect = lower value 1.02 | locus YCL061C, strain MRC1 (second series), stronger effect = lower value 1.01 | locus YDR363W, strain ESC2, stronger effect = lower value 1.01 | locus YER002W, strain NOP16, stronger effect = lower value 1.04 | [1] 1.01 | [2] 1.01 | locus YNL175C, strain NOP13, stronger effect = lower value 1.01 | locus YNL197C, strain WHI3, stronger effect = lower value 1 | locus YNL224C, strain SQS1, stronger effect = lower value 1 | [3] 1.02 | locus YOR083W, strain WHI5 (second series), stronger effect = lower value 1 | locus YPL055C, strain LGE1, stronger effect = lower value 1.02
